Source: PubChem BioAssay AID1159580 (chemical genetic matrix, 2015)
Several values for one entry are separate records, joined by “and”; a condition that tells them apart may be missing. Identical values can stand only once. The campaign covered roughly 5,500 compounds. About 2,000 (36%) were called active. Inconclusive results (about 18%) are left out. No stated cut-off is given here; in the data, active means normalized growth mostly below about 0.91 (no sharp cut-off); inconclusive means no clear call, values can overlap the other calls; inactive means mostly above about 0.92. The list shows a part of the results.

Test: chemical genetic growth profiling, strain panel (AID 1159580);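 further: tested at 20 µM; growth read once vehicle control cultures reached saturation at 30 °C; 1 = growth at the plate median or of vehicle wells; lower values mean less growth of the strain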
Settings: growth OD

Measured: normalized growth

CC(C)OC(=O)C(C)(C)Oc1ccc(C(=O)c2ccc(Cl)cc2)cc1
inactive: S. cerevisiae deletion strains, locus YJR075W, strain HOC1, hits give low values 0.957 and 0.996 | S. cerevisiae deletion strains, locus YKL009W, strain mrt4, hits give low values 0.906 | S. cerevisiae deletion strains, locus YKL068W, hits give low values 0.987 | S. cerevisiae deletion strains, locus YKL085W, strain MDH1 (second series), hits give low values 0.947 | S. cerevisiae deletion strains, locus YKL085W, strain MDH1, hits give low values 0.947 | S. cerevisiae deletion strains, locus YKL160W, strain elf1, hits give low values 0.987 | S. cerevisiae deletion strains, locus YKL190W, strain CNB1, hits give low values 0.974 | S. cerevisiae deletion strains, locus YKR001C, strain vps1, hits give low values 0.971 | S. cerevisiae deletion strains, locus YKR026C, strain gcn3, hits give low values 0.959 | S. cerevisiae deletion strains, locus YKR091W, strain srl3, hits give low values 0.977 | S. cerevisiae deletion strains, locus YLL001W, strain dnm1, hits give low values 0.96 | S. cerevisiae deletion strains, locus YLL026W, hits give low values 0.969 | S. cerevisiae deletion strains, locus YLL041C, strain sdh2, hits give low values 0.975 | S. cerevisiae deletion strains, locus YLR027C, strain aat2, hits give low values 0.967 | S. cerevisiae deletion strains, locus YLR039C, strain RIC1, hits give low values 0.935 | S. cerevisiae deletion strains, locus YLR058C, strain SHM2, hits give low values 1 | S. cerevisiae deletion strains, locus YLR102C, strain apc9, hits give low values 0.988 | S. cerevisiae deletion strains, locus YLR113W, strain HOG1, hits give low values 0.942 | S. cerevisiae deletion strains, locus YLR221C, strain rsa3, hits give low values 0.976 | S. cerevisiae deletion strains, locus YLR258W, strain gsy2, hits give low values 0.957 | S. cerevisiae deletion strains, locus YLR262C, strain YPT6 (second series), hits give low values 0.962 | S. cerevisiae deletion strains, locus YLR262C, strain YPT6, hits give low values 0.984 | S. cerevisiae deletion strains, locus YLR268W, strain sec22, hits give low values 0.971 | S. cerevisiae deletion strains, locus YLR320W, strain mms22, hits give low values 0.96 | S. cerevisiae deletion strains, locus YLR330W, strain CHS5, hits give low values 1.01 | S. cerevisiae deletion strains, locus YLR342W, strain FKS1 (second series), hits give low values 1.12 | S. cerevisiae deletion strains, locus YLR342W, strain FKS1, hits give low values 0.955 | S. cerevisiae deletion strains, locus YLR357W, strain rsc2, hits give low values 0.957 | S. cerevisiae deletion strains, locus YLR370C, strain arc18, hits give low values 0.967 | S. cerevisiae deletion strains, locus YLR371W, strain rom2, hits give low values 0.986 | S. cerevisiae deletion strains, locus YLR384C, strain iki3, hits give low values 0.971 | S. cerevisiae deletion strains, locus YLR418C, strain cdc73, hits give low values 0.879 | S. cerevisiae deletion strains, locus YML016C, strain PPZ1, hits give low values 1.01 | S. cerevisiae deletion strains, locus YML032C, strain rad52, hits give low values 0.984 | S. cerevisiae deletion strains, locus YML120C, strain ndi1, hits give low values 0.964 | S. cerevisiae deletion strains, locus YML124C, strain tub3, hits give low values 0.982 | S. cerevisiae deletion strains, locus YMR058W, strain fet3, hits give low values 0.987 | S. cerevisiae deletion strains, locus YMR078C, strain ctf18, hits give low values 0.982 | S. cerevisiae deletion strains, locus YMR125W, strain sto1, hits give low values 0.942 | S. cerevisiae deletion strains, locus YMR129W, hits give low values 0.97 | S. cerevisiae deletion strains, locus YMR205C, strain PFK2, hits give low values 0.923 | S. cerevisiae deletion strains, locus YMR223W, strain ubp8, hits give low values 0.958 | S. cerevisiae deletion strains, locus YMR231W, strain pep5, hits give low values 0.969 | S. cerevisiae deletion strains, locus YMR263W, strain SAP30, hits give low values 1 | S. cerevisiae deletion strains, locus YMR307W, strain GAS1, hits give low values 0.807 and 0.993 | S. cerevisiae deletion strains, locus YNL067W, strain RPL9B, hits give low values 0.973 | S. cerevisiae deletion strains, locus YNL071W, strain lat1, hits give low values 0.941 | S. cerevisiae deletion strains, locus YNL128W, strain TEP1, hits give low values 1.01 | S. cerevisiae deletion strains, locus YNL153C, strain GIM3, hits give low values 1.01 and 1.02 | S. cerevisiae deletion strains, locus YNL175C, strain NOP13, hits give low values 1.02 | S. cerevisiae deletion strains, locus YNL183C, strain NPR1, hits give low values 0.893 | S. cerevisiae deletion strains, locus YNL197C, strain WHI3, hits give low values 1.03 | S. cerevisiae deletion strains, locus YNL209W, strain ssb2, hits give low values 0.983 | S. cerevisiae deletion strains, locus YNL224C, strain SQS1, hits give low values 0.991 | S. cerevisiae deletion strains, locus YNL233W, strain BNI4, hits give low values 0.978 | S. cerevisiae deletion strains, locus YNL248C, strain rpa49, hits give low values 0.997 | S. cerevisiae deletion strains, locus YNL250W, strain rad50, hits give low values 0.989 | S. cerevisiae deletion strains, locus YNL271C, strain bni1, hits give low values 0.985 | S. cerevisiae deletion strains, locus YNL298W, strain CLA4, hits give low values 0.992 | S. cerevisiae deletion strains, locus YNL307C, strain MCK1, hits give low values 0.973 | S. cerevisiae deletion strains, locus YNL322C, strain KRE1 (second series), hits give low values 0.983 | S. cerevisiae deletion strains, locus YNL322C, strain KRE1, hits give low values 1.01 and 0.984 | S. cerevisiae deletion strains, locus YNR049C, strain mso1, hits give low values 0.98 | S. cerevisiae deletion strains, locus YNR052C, strain pop2, hits give low values 0.991 | S. cerevisiae deletion strains, locus YOL006C, strain TOP1, hits give low values 0.61 | S. cerevisiae deletion strains, locus YOL012C, strain htz1 0.615 | S. cerevisiae deletion strains, locus YOL147C, strain pex11, hits give low values 0.984 | S. cerevisiae deletion strains, locus YOR001W, strain rrp6, hits give low values 0.99 | S. cerevisiae deletion strains, locus YOR061W, strain CKA2, hits give low values 0.986 | S. cerevisiae deletion strains, locus YOR069W, strain VPS5, hits give low values 1.01 | S. cerevisiae deletion strains, locus YOR070C, strain gyp1, hits give low values 0.971 | S. cerevisiae deletion strains, locus YOR080W, strain dia2, hits give low values 0.972 | S. cerevisiae deletion strains, locus YOR083W, strain WHI5 (second series), hits give low values 1.12 | S. cerevisiae deletion strains, locus YOR083W, strain WHI5, hits give low values 0.996 | S. cerevisiae deletion strains, locus YOR106W, strain vam3, hits give low values 0.927 | S. cerevisiae deletion strains, locus YOR136W, strain idh2, hits give low values 0.989 | S. cerevisiae deletion strains, locus YOR144C, strain elg1, hits give low values 0.992 | S. cerevisiae deletion strains, locus YOR184W, strain ser1, hits give low values 0.909 | S. cerevisiae deletion strains, locus YOR231W, strain MKK1, hits give low values 0.949 | S. cerevisiae deletion strains, locus YOR265W, strain rbl2, hits give low values 0.97 | S. cerevisiae deletion strains, locus YOR270C, strain vph1, hits give low values 0.799 | S. cerevisiae deletion strains, locus YOR290C, strain snf2, hits give low values 0.97 | S. cerevisiae deletion strains, locus YOR316C, strain cot1, hits give low values 0.988 | S. cerevisiae deletion strains, locus YPL051W, strain arl3, hits give low values 1 | S. cerevisiae deletion strains, locus YPL055C, strain LGE1, hits give low values 0.971 | S. cerevisiae deletion strains, locus YPL078C, strain atp4, hits give low values 0.985 | S. cerevisiae deletion strains, locus YPL106C, strain sse1, hits give low values 1.02 | S. cerevisiae deletion strains, locus YPL240C, strain hsp82, hits give low values 0.994 | S. cerevisiae deletion strains, locus YPL241C, strain CIN2, hits give low values 0.99 and 0.991 | S. cerevisiae deletion strains, locus YPL256C, strain CLN2, hits give low values 0.953 | S. cerevisiae deletion strains, locus YPR119W, strain clb2, hits give low values 0.983 | S. cerevisiae deletion strains, locus YPR141C, strain kar3, hits give low values 0.985 | S. cerevisiae deletion strains, locus YPR163C, strain tif3, hits give low values 0.981 | S. cerevisiae deletion strains, locus YPR167C, strain met16, hits give low values 0.984 | S. cerevisiae deletion strains, strain wtn01, hits give low values 0.987 | S. cerevisiae strains, strain wild type, hits give low values 0.993
